Data on 3 molecules can be found in ChEMBL document CHEMBL1961873, “Compounds: GSK PKIS; Assays: Nanosyn kinase panel” (2012).

Assay [1] concerns the target T1, Mitogen-activated protein kinase 12 (Homo sapiens) (UniProt P53778).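 Also: values are averaged p38gamma kinase inhibition readings, compounds tested at 1 µM.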
T1 sequence (whole entry): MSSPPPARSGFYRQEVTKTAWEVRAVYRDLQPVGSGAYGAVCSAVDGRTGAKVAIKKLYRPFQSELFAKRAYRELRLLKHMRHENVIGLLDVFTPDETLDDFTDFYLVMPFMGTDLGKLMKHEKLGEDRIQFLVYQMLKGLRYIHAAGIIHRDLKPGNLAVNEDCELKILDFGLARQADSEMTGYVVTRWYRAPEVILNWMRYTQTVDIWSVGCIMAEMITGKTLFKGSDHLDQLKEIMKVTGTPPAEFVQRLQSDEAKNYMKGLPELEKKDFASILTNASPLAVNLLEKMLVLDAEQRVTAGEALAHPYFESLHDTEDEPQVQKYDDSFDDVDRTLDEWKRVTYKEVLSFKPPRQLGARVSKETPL
As to conditions: at 1 µM.

The target in assay [2] is SRSF protein kinase 1 (Homo sapiens) (UniProt Q96SB4). As to conditions: at 0.1 µM.
SRSF protein kinase 1 (Homo sapiens), sequence (Q96SB4 whole entry): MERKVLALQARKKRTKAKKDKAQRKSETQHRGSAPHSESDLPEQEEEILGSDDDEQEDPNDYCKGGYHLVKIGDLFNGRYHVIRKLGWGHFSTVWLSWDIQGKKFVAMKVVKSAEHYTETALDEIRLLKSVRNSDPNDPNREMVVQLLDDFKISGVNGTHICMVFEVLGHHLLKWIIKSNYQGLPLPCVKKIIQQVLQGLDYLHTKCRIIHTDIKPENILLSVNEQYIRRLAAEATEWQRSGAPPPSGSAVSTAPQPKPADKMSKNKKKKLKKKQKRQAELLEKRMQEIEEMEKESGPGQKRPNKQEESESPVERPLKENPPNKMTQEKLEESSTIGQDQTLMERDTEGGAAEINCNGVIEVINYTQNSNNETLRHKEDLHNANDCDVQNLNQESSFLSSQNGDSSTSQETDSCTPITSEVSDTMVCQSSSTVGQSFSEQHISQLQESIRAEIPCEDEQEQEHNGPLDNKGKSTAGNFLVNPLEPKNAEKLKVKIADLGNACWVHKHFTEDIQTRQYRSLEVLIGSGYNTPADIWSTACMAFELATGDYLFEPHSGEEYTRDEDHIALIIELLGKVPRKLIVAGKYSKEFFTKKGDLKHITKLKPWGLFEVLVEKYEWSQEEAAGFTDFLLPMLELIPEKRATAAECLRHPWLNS
Assay [3] shares this target. As to conditions: at 1 µM.
Assay [4] deals with Phosphatidylinositol 4,5-bisphosphate 3-kinase catalytic subunit alpha isoform (Homo sapiens) (UniProt P42336). As to conditions: at 0.1 µM.
Phosphatidylinositol 4,5-bisphosphate 3-kinase catalytic subunit alpha isoform (Homo sapiens), sequence (P42336 whole entry, canonical isoform): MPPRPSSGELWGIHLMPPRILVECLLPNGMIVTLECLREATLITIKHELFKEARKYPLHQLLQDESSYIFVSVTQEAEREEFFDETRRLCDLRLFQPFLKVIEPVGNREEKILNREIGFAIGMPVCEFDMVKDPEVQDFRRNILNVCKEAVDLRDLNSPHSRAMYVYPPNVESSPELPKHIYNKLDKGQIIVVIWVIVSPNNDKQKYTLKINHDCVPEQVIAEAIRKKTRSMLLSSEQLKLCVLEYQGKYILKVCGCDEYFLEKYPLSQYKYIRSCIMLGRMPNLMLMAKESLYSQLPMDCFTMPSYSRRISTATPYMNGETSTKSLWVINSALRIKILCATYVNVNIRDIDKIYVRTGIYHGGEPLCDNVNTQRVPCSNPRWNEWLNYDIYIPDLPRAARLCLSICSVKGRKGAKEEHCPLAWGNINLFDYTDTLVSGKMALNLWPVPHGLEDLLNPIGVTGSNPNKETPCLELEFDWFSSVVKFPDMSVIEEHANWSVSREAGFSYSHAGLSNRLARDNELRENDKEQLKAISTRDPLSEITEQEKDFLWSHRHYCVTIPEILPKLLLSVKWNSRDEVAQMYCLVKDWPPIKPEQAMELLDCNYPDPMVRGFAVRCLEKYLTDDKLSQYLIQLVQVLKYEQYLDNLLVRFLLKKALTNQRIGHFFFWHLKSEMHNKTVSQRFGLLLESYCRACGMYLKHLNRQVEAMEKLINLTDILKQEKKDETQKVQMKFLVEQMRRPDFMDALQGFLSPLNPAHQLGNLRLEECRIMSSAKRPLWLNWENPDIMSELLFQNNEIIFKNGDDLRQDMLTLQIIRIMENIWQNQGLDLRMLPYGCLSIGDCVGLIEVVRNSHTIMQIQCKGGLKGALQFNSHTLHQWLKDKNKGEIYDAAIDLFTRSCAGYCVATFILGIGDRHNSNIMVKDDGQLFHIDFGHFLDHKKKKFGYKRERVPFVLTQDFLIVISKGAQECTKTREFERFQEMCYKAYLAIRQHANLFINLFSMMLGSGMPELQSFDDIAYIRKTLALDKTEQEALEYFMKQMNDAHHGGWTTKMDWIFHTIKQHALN
For assay [5] the target is unchanged. As to conditions: at 1 µM.
The target of assay [6] is T2, Phosphatidylinositol 4,5-bisphosphate 3-kinase catalytic subunit delta isoform (Homo sapiens) (UniProt O00329).
T2 sequence (whole entry): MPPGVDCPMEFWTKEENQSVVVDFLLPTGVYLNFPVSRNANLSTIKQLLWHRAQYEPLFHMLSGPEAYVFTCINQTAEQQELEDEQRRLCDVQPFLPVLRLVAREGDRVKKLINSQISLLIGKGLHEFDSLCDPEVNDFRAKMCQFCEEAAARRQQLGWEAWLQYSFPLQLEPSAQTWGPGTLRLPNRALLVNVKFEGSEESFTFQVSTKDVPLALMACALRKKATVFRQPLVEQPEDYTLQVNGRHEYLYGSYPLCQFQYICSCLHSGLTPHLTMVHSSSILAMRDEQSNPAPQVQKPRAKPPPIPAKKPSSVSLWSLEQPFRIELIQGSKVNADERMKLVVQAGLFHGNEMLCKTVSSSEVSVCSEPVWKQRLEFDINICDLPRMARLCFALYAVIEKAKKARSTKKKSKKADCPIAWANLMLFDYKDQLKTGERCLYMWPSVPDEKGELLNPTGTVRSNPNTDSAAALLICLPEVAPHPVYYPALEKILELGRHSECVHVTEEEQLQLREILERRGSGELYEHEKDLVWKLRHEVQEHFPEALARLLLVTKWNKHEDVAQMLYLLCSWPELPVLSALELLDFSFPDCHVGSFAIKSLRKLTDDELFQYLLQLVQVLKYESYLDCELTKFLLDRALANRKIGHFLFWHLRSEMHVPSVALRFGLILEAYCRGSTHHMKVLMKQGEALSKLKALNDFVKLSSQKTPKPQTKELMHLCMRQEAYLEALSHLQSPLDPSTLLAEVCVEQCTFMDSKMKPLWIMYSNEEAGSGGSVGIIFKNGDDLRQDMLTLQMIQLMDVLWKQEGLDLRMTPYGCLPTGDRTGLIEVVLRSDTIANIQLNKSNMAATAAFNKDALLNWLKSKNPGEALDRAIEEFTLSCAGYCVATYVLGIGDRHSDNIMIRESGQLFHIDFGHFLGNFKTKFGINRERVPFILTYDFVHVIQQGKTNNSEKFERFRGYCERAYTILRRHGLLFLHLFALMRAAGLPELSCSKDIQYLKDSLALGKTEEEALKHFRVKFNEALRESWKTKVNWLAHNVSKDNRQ
As to conditions: at 0.1 µM.

Assay [7] has as its target T2, Phosphatidylinositol 4,5-bisphosphate 3-kinase catalytic subunit delta isoform (Homo sapiens). As to conditions: at 1 µM.
For assay [8], the target named is Phosphatidylinositol 4-kinase beta (Homo sapiens) (UniProt Q9UBF8). As to conditions: at 0.1 µM.
Phosphatidylinositol 4-kinase beta (Homo sapiens), sequence (Q9UBF8 2-816 limits assumed): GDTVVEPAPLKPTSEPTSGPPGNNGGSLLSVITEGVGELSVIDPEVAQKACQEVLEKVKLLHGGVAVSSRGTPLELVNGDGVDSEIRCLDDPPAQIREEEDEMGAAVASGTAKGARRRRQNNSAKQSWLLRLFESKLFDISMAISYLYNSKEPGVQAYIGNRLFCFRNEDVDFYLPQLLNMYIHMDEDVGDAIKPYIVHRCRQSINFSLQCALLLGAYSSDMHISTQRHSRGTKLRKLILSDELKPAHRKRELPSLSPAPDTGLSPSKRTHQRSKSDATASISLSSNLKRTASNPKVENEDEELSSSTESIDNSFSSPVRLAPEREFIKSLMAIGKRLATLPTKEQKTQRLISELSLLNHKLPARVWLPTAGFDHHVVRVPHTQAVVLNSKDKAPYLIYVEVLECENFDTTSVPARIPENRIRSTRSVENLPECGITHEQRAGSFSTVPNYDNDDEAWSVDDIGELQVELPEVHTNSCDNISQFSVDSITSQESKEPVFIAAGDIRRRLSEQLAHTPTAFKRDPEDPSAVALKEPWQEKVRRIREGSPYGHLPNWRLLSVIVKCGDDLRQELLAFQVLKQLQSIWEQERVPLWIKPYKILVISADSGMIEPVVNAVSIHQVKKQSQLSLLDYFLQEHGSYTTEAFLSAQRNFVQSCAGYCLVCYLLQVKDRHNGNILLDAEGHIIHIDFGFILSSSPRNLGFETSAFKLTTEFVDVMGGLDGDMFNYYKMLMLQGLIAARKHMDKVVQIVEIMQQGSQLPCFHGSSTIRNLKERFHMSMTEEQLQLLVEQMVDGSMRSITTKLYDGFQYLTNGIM
Assay [9] shares this target. As to conditions: at 1 µM.
In assay [10] the target is Sphingosine kinase 1 (Homo sapiens) (UniProt Q9NYA1). As to conditions: at 0.1 µM.
Sphingosine kinase 1 (Homo sapiens), sequence (Q9NYA1 whole entry): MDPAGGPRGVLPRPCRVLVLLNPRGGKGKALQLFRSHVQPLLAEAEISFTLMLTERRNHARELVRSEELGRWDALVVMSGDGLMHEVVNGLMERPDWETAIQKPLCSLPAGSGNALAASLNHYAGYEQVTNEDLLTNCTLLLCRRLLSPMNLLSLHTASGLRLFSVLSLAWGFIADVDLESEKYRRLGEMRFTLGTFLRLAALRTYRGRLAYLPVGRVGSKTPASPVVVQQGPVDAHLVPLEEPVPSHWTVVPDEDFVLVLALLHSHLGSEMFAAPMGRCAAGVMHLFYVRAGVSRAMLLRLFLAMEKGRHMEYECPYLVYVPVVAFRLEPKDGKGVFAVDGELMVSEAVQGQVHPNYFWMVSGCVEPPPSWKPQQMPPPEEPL
Assay [11] has the same target. As to conditions: at 1 µM.
In assay [12] the target is T3, Sphingosine kinase 2 (Homo sapiens) (UniProt Q9NRA0).
T3 sequence (whole entry): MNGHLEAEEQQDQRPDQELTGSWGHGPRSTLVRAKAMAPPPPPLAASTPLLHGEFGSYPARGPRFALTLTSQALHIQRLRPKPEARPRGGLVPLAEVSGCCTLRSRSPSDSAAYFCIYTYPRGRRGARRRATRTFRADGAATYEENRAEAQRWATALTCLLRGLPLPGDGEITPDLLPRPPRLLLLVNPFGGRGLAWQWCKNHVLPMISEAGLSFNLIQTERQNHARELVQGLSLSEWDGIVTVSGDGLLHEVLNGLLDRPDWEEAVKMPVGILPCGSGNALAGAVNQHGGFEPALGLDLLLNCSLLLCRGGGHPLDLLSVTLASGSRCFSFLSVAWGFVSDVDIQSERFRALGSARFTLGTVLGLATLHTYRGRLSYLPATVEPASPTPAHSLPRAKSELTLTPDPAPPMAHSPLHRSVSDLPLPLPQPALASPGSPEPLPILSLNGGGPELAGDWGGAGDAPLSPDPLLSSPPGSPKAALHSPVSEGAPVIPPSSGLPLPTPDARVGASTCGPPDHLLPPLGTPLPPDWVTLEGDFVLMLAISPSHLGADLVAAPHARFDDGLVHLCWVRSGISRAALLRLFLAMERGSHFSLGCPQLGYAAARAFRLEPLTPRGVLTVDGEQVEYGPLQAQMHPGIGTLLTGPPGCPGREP
As to conditions: at 0.1 µM.

For assay [13], the target named is T3, Sphingosine kinase 2 (Homo sapiens). As to conditions: at 1 µM.
For assay [14], the target named is Casein kinase II subunit alpha (Homo sapiens) (UniProt P68400). As to conditions: at 0.1 µM.
Casein kinase II subunit alpha (Homo sapiens), sequence (P68400 whole entry, looked up): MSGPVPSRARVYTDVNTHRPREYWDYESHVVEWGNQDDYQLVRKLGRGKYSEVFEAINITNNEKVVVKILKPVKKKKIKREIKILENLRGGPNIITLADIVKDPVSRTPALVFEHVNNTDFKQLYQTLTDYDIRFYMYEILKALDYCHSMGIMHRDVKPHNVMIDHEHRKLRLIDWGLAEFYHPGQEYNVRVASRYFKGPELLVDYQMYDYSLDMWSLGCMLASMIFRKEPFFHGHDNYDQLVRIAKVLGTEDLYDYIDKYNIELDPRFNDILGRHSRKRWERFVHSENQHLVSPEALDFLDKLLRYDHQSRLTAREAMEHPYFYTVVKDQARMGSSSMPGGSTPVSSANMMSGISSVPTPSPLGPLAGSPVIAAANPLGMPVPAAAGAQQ
The target is the same in assay [15]. As to conditions: at 1 µM.
In assay [16] the target is T4, Inhibitor of nuclear factor kappa-B kinase subunit alpha (Homo sapiens) (UniProt O15111).
T4 sequence (whole entry): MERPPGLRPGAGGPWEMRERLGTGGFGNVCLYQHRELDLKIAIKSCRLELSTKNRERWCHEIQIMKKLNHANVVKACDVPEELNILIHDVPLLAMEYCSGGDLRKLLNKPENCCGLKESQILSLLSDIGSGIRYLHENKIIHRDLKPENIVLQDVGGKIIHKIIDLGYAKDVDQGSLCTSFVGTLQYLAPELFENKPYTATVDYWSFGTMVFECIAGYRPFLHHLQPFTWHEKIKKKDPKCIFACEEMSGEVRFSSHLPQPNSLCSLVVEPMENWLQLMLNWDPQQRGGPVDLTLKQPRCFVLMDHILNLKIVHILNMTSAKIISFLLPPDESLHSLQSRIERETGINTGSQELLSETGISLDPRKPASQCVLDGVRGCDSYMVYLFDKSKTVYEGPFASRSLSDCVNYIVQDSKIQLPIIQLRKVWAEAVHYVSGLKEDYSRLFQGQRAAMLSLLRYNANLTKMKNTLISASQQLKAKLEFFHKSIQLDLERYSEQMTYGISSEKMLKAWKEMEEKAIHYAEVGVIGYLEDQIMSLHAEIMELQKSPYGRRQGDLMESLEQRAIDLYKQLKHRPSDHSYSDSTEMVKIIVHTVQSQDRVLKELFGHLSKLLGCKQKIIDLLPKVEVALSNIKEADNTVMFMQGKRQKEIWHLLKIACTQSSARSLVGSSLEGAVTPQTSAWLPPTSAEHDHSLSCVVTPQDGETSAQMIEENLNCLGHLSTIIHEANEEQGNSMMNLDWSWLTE
As to conditions: at 0.1 µM.

Assay [17] has as its target T4, Inhibitor of nuclear factor kappa-B kinase subunit alpha (Homo sapiens). As to conditions: at 1 µM.
The target in assay [18] is T5, Inhibitor of nuclear factor kappa-B kinase subunit beta (Homo sapiens) (UniProt O14920).
T5 sequence (whole entry): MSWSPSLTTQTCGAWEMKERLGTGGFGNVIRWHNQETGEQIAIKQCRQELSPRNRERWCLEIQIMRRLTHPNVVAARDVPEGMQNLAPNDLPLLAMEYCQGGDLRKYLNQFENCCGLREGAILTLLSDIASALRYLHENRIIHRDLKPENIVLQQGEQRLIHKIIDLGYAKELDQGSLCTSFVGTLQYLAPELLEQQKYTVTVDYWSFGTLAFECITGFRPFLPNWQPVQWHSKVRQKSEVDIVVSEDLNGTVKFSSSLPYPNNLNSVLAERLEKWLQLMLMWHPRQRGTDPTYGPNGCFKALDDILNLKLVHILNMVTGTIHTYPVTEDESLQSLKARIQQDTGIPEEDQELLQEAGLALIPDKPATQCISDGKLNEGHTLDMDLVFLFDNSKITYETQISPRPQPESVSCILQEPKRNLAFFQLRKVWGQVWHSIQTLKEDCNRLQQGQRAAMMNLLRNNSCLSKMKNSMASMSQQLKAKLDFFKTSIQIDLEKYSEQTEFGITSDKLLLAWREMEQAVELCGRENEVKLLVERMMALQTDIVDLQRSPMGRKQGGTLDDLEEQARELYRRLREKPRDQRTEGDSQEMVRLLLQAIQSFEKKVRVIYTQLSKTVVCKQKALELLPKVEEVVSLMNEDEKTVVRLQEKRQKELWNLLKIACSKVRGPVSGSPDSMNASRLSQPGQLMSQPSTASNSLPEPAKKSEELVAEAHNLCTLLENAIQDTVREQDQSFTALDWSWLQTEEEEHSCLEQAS
As to conditions: at 0.1 µM.

Assay [19] concerns the target T5, Inhibitor of nuclear factor kappa-B kinase subunit beta (Homo sapiens). As to conditions: at 1 µM.
Assay [20] addresses T6, Inhibitor of nuclear factor kappa-B kinase subunit epsilon (Homo sapiens) (UniProt Q14164).
T6 sequence (whole entry): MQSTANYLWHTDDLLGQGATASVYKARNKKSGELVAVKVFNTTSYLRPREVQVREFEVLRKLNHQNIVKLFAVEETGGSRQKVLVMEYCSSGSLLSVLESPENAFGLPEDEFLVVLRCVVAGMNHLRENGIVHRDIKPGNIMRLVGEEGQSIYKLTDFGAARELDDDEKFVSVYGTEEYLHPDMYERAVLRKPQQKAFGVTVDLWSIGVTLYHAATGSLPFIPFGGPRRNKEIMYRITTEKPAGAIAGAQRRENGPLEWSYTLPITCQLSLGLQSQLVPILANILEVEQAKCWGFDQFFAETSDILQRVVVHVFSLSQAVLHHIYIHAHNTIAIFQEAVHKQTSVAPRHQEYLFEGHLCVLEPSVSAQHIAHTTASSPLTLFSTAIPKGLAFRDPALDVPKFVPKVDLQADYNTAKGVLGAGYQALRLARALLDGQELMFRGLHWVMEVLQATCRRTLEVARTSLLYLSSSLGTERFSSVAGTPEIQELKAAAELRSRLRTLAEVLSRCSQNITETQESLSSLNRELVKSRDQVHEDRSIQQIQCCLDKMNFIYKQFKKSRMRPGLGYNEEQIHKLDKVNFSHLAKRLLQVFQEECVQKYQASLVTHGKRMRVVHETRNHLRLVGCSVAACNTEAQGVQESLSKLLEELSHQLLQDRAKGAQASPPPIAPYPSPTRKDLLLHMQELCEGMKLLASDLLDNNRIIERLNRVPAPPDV
As to conditions: at 0.1 µM.

SMILES strings stand for the structures.

The term inhibition denotes the drop in the measured response relative to a control, in per cent. With `CC1=C(C(=O)Nc2ccc3[nH]ncc3c2)C(c2ccc(Cl)c(Cl)c2)CC(=O)N1` (stereo not given), the inhibition in assay [1] was 1.19%; in [2] it was -1.56%; in assay [3], -3.22%; in assay [4], -0.33%; in [5] it was -0.79%; in assay [6], 0.18%. Also, the inhibition was 1.04% in [7]; 0.44% in assay [8]; -1.19% in assay [9]; 0.43% in assay [10]; -3.67% in assay [11]; -0.3% in assay [12]. Further, the inhibition in assay [13] was -1.45%; in [14], 2.1%; in assay [15] it was 3.35%; in assay [16] it was 5.09%; in [17], 2.52%; in assay [18] it was 3.16%. The inhibition was 0.15% in assay [19] and 0.83% in assay [20].
Regarding `COc1ccc(-c2nn3ncccc3c2-c2ccnc(Nc3ccc(Cl)c(C(F)(F)F)c3)n2)cc1`, the inhibition is 0.36% in [1]; -1.95% in assay [2]; -0.38% in [3]; 1% in assay [4]; 10.4% in assay [5]; -0.59% in assay [6]. In addition, the inhibition in [7] is 2.57%; in assay [8], -1.86%; in assay [9] it was 0.08%; in assay [10], 19.3%; in assay [11] it was -2.15%; in assay [12], -0.61%. The inhibition in assay [13] was 0.61%; in assay [14], 2.8%; in assay [15], 8.2%; in [16], 5.34%; in assay [17] it was 3.48%; in assay [18] it was 5.25%. Further, the figures for the inhibition in assay [19] and in assay [20] were 8.22% and 4.71%, respectively.
`COc1cc2ncn(-c3cc(O[C@@H](C)c4ccccc4Cl)c(C(N)=O)s3)c2cc1OC`: the inhibition is 3.72% in assay [1]; -2.61% in assay [2]; -2.08% in [3]; 4.55% in [4]; 11.5% in assay [5]; 2.44% in assay [6]. Moreover, the inhibition is 10.6% in [7]; 3.29% in assay [8]; -6.07% in assay [9]; 1.31% in [10]; -1.61% in assay [11]; -0.7% in assay [12]. Moreover, the inhibition in assay [13] stood at 0%; in [14], 6.99%; in assay [15] it was 3.34%; in [16], 4.16%; in assay [17], 8.5%; in assay [18] it was 6.47%. The inhibition in assay [19] was 4.88%; in assay [20], 5.3%.
